Rows were chosen to be rich in hits. Some 3.1% of all compounds tested hit in one or more screens of this group.
p53null 32C kill: kills p53 null cells at the permissive temperature. 0.62% of 55,000 active. Potency, µM (doses to about 46.1 µM), for the others: at the top dose activity change, negative = cytotoxicity, hits mostly cytotoxic. AID 903. H1299-neo p53 null cells, ATP luminescence, 24 h, 32C;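 further: 0% = DMSO only and -100% = full killing by 100 µM tamoxifen; nearly all actives have a fitted effect of over 55% in size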
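H1299-neo (p53-null) cells, 600/well, were pre-incubated overnight at 37C, then exposed to compounds at up to 46 uM for 24 hr at 32C. Viability was measured as ATP content by luminescence, and AC50 values came from Hill fits.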
OvCa metastasis: inhibitors of ovarian cancer cell adhesion and invasion in omental model | SKOV3ip1-GFP adhesion/invasion on 3D omental model, fluorescence | Potency, µM (highest dose often 45.8 µM), for the others: at the top dose activity change, negative = inhibition, usual class: inhibitors | 0.1% of 46,000 active;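 further: plate controls were DMSO wells for no effect and tomatine positive control wells for full effect; nearly all actives have a fitted effect of over 65% in size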
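Adhesion/invasion was scored as fixed GFP-labeled SKOV3ip1 cell counts (488/509 nm), normalized to DMSO and tomatine controls. Cancer cells in serum-free medium, with four compound doses (0.36-46 umol/L), sat 2 hr at RT then 16 hr at 37 C on a 48 hr fibroblast/mesothelial/ECM culture.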
p53null 39C kill: p53 null cell cytotoxicity, nonpermissive temperature; H1299 p53-null (neo) cells, 39C, ATPlite viability, 24 h; Potency, µM (top dose mostly 46.1 µM), inactives show top-dose activity, negative = cell killing, hits mostly cytotoxic; 0.97% of 55,000 active; AID 904;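 further: 0% = DMSO only and -100% = full killing by 100 µM tamoxifen; nearly all actives have a fitted effect of over 50% in size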
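Concentration-response (up to 46 uM) was run for 24 h at the nonpermissive 39C on H1299-p53A138V or H1299-neo cells. ATP content was measured with ATPlite luminescence. AC50 values were Hill-modeled after normalizing between DMSO and 100 uM tamoxifen killing.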
S16 F2sN tox: S16 Schwann cell cytotoxicity. 0.48% of 43,000 active. S16 Pmp22-F2sN Schwann cells viability, CellTiter-Glo, 24 h. Potency, µM (highest dose often 57.5 µM), for inactives: at the highest dose activity change, negative = cytotoxicity, hits mostly cytotoxic; further: nearly all actives have a fitted effect of over 65% in size
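Viability was measured by CellTiter-Glo luminescence (15 min, room temperature). This followed 24 h at 37 °C of compound exposure (23 nL pin transfer) in S16 Pmp22-F2sN Schwann cells, 500-1,000 per well.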
mTORC1 inh: inhibitors of mTORC1 signaling in Tsc2-/- p53-/- MEF cells | Tsc2-/- p53-/- MEF, phospho-rpS6 immunofluorescence/PI, 24 h | Potency, µM (top dose mostly 38.3 µM), for inactives: at the highest dose activity change, negative = inhibition, hits mostly inhibitors | AID 493208 | 0.78% of 44,000 active;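 further: plate controls were DMSO for no effect and rapamycin for full effect; nearly all actives have a fitted effect of over 50% in size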
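Immunofluorescence of rpS6 phosphorylation in Tsc2-/-, p53-/- MEFs after 24 h compound exposure, normalized to propidium iodide signal. Activity is expressed as % positive cells, thresholded with 7.5 nM rapamycin.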
PMP22 txn prim: modulators of PMP22 gene transcription in S16 Schwann cells; S16 Pmp22-F2sN Schwann cells (luciferase reporters placed in the Pmp22 gene), FLuc/NLuc coincidence luminescence, 24 h; Potency, µM (titrated, usually from 57.5 µM), inactives show top-dose activity change, negative = inhibition, actives largely listed as inhibitors; 2% of 43,000 active; AID 1508649; active means clear falling dose curves in both reporters; inconclusive means both reporters move, but less clearly or upward; inactive means either reporter flat; the % is the NLuc reporter signal
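Transcriptional readout in edited S16(c9) cells: two luciferases reported from the Pmp22 locus, measured in turn after 24 h compound incubation.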
* hit, by the source's call; i = inactive; ? = inconclusive; nt = no result shown; [ ] = another dose, or the depositor's remark. Unless noted, the call rests on the fitted dose curve; in most records, active means well fitted curve in the direction sought with a large enough effect; inconclusive means small, poorly fitted or top-dose-only effect, or another doubt; inactive means no such curve, though single readings can be large; an effect the other way counts as inactive or inconclusive. Unless noted, on the % scale 0 is the no-effect control and ±100 the full control effect; potency means the concentration at half of the fitted maximal effect.

SMILES | p53null 32C kill | OvCa metastasis | p53null 39C kill | S16 F2sN tox | mTORC1 inh | PMP22 txn prim
Cc1ccc(C(Nc2ccccn2)c2ccc3cccnc3c2O)cc1 (configuration not stated) | ? | -28% | 4µM* | 32µM* | -19% | ?
C[C@]12CC[C@@H]3c4ccc(O)cc4CC[C@H]3[C@H]1CC[C@H]2O | nt | -9% | nt | nt | nt | nt
Fc1ccc(C2=CC(c3ccc(F)cc3)n3c(nc4ccccc43)N2)cc1 (configuration not stated) | 13µM* | i | 10µM* | 1% | -2% | ?
C#C[C@]1(O)CC[C@@H]2[C@@H]3CCC4=CC(=O)CC[C@@H]4[C@H]3CC[C@@]21CC | nt | -3% | nt | nt | nt | nt
CC(=O)c1ccc(NC(=O)/C=C/c2ccc(C)o2)cc1 | 13µM* | i | ? | nt | 0% | nt
Cc1ccc(NC2=CC(=O)C(=O)c3ccccc32)cc1 | 4µM* | nt | 3.5µM* | nt | nt | nt
Cc1nc2c(C(=O)NCCc3ccccc3)c[nH]n2c(=O)c1Cc1ccc(F)cc1Cl | 13µM* | 8% | ? | 9% | -14% | ?
Oc1ccc(NCc2ccccc2OCc2ccccc2)cc1 | -17% | 5% | ? | 20µM* | ? | 7.3µM*
O=c1c(-c2ccc(O)cc2)coc2cc(OC3O[C@H](CO)[C@H](O)[C@H](O)[C@H]3O)cc(O)c12 (some centres not stated) | nt | -38% | nt | nt | nt | nt
Fc1ccc(Nc2nc3nonc3nc2Nc2cccc(C(F)(F)F)c2)cc1 | ? | -3% | 5.6µM* | 8.9µM* | ? | 7.3µM*
CCOc1ccccc1Nc1nc(-c2cccc(Cl)c2)c2c(n1)-c1ccccc1OC2 | ? | -8% | 13µM* | 4% | 2.9µM* | -11%
Cc1ccccc1Nc1c(-c2ccc(N3CCOCC3)cc2)nc2ccc(Cl)cn12 | ? | 2% | 13µM* | -16% | 0% | 0%
c1cc(OCCN2CCCCC2)cc(-c2n[nH]c3ccc(-c4ncn[nH]4)cc23)c1 | nt | 30% | nt | nt | nt | nt
O=C(NCCN1CCCCC1)c1ccc(Cn2c(SCc3ccccc3)nc3cccnc32)cc1 | 16µM* | ? | 13µM* | ? | -6% | -13%
O=c1c(-c2ccc(O)cc2)coc2cc(O[C@@H]3O[C@H](CO)[C@H](O)[C@H](O)[C@H]3O)ccc12 | nt | -16% | nt | nt | nt | nt
C=CCn1c(=O)c2cnc(Nc3ccc(N4CCN(C)CC4)cc3)nc2n1-c1cccc(C(C)(C)O)n1 | nt | 5% | nt | nt | nt | nt
Clc1ccc(-c2cn3cc(Cc4ccccc4)sc3n2)cc1 | ? | 5% | 16µM* | 23% | -4% | 10%
COc1ccc(-n2c(C)c([N+](=O)[O-])c3ccc(O)cc32)cc1 | nt | -14% | nt | nt | nt | nt
CC(=O)c1ccc(NS(=O)(=O)c2ccc(-c3cnc(C4CC4)o3)cc2)cc1 | ? | i | 0% | 6% | -1% | -3%
CCCCS(=O)(=O)c1oc(-c2ccc(F)cc2)nc1S(=O)(=O)c1ccccc1 | 18µM* | ? | ? | 4.5µM* | 2.9µM* | 2.4µM*
CC(C)(C)OC(=O)N[C@H]1CCCCCC=C[C@@H]2C[C@@]2(C(=O)NS(=O)(=O)C2CC2)NC(=O)[C@@H]2C[C@@H](OC(=O)N3Cc4cccc(F)c4C3)CN2C1=O | nt | 10% | nt | nt | nt | nt
O=C1NC(=O)C(=Cc2ccc(-c3ccc(F)cc3O)o2)S1 | nt | -2% | nt | nt | nt | nt
COc1ccc(Nc2c3c(nc4ccc(NC(=O)/C=C/c5cc(OC)c(OC)c(OC)c5)cc24)CCCC3)cc1OC | 13µM* | -9% | 7.1µM* | 11µM* | 2.1µM* | ?
Cc1ccc(Cl)cc1N1CCN(CCCNc2ncnc3onc(-c4ccc(F)cc4)c23)CC1 | -1% | -4% | -1% | ? | -1% | 18µM*
COc1ccc(NC(=O)c2nnn(Cc3nc(-c4cc(OC)c(OC)c(OC)c4)oc3C)c2C)cc1 | 6% | -6% | -4% | -2% | -10% | 9%
SMILES | p53null 32C kill | OvCa metastasis | p53null 39C kill | S16 F2sN tox | mTORC1 inh | PMP22 txn prim
COc1ccccc1-c1cc(C(=O)Nc2cc(OC)c(OC)c(OC)c2)no1 | 9% | -26% | -18% | ? | ? | 3.8µM*
CC(=O)Nc1nc(C)c(-c2ccc(Cl)c(S(=O)(=O)NCCO)c2)s1 | nt | -13% | nt | nt | nt | nt
NC(=O)c1c(OCc2c(F)cc(Br)cc2F)nsc1NC(=O)NCCCCN1CCCC1 | nt | 5% | nt | nt | nt | nt
CC(C)S(=O)(=O)c1oc(-c2cccs2)nc1S(=O)(=O)c1ccc(F)cc1 | ? | ? | -22% | 3.2µM* | 0.58µM* | 1.7µM*
COc1ccc2nc(NC(=O)c3nc(S(=O)(=O)Cc4ccccc4F)ncc3Cl)sc2c1 | -28% | 7.1µM* | -18% | 3.5µM* | 15µM* | 4.8µM*
O=C(Nc1cccc2c(=O)cc(-c3nn[nH]n3)oc12)c1ccc(OCCCCc2ccccc2)cc1 | nt | -12% | nt | nt | nt | nt
CCN1CCN(c2cc(C)c3cc(NC(=O)c4cc(OC)c(OC)c(OC)c4)ccc3n2)CC1 | -8% | -2% | 15% | -19% | ? | -2%
COc1ccc(S(=O)(=O)NCC(c2ccco2)S(=O)(=O)c2cccs2)cc1C (configuration not stated) | 15% | -2% | -1% | 22µM* | -1% | ?
Cc1cc(C)c(S(=O)(=O)NCC(c2cccs2)S(=O)(=O)c2ccccc2)c(C)c1 (configuration not stated) | 32% | ? | 5% | 13µM* | ? | ?
COC(=O)N[C@H](C(=O)N1CCC[C@@H]1c1ncc(-c2ccc(-c3ccc(-c4cnc([C@@H]5CCCN5C(=O)[C@@H](NC(=O)OC)C(C)C)[nH]4)cc3)cc2)[nH]1)C(C)C | nt | -8% | nt | nt | nt | nt
Cc1ccccc1Cn1c(CN2CCC(C(=O)NCCN(C)C)CC2)cc2ccccc21 | -6% | ? | 3% | ? | 7.4µM* | ?
Cc1cc([C@@H](C)Nc2ccccc2C(=O)O)c2nc(N3CCOCC3)cc(=O)n2c1 | nt | -13%[92.2 µM] | nt | nt | nt | nt
Cc1ccc2[nH]c(=O)c3cc(C(=O)NCCCN4CCC(C)CC4)sc3c2c1 | -7% | ? | ? | ? | 3.3µM* | ?
Cc1oc2ccc(O)c(CN3CCCC(C)C3)c2c1C(=O)Nc1ccccc1 (configuration not stated) | -3% | 3% | -15% | -3% | 15µM* | -19%
C[C@@H]1CCN(C(=O)CC#N)C[C@H]1N(C)c1ncnc2[nH]ccc12 | nt | -29% | nt | nt | nt | nt
COc1cc(CNc2ccc(O)cc2)cc(Br)c1OCc1ccccc1F | -23% | nt | nt | nt | nt | nt
O=C(Nc1ccc(F)c(C(F)(F)F)c1)Nc1nnc(-c2ccncc2)s1 | nt | -2% | nt | nt | nt | nt
CCS(=O)(=O)c1ncc(Cl)c(C(=O)N(Cc2ccccc2)c2ccc(OC)cc2)n1 | ? | ? | ? | 4.5µM* | 2.6µM* | 2.2µM*
CCOc1ccc(C(=O)Nc2ccc3c(c2)OCCO3)cc1Br | ? | i | 13µM* | 9% | 1% | 4%

Screens: PubChem BioAssay, National Center for Advancing Translational Sciences (NCATS)
